# Hits are enriched below; roughly 4.6% of the tested compounds scored in any of these assays.
# TIM10 inh: growth inhibitors of TIM10 yeast strain; S. cerevisiae TIM10 strain growth, BacTiter-Glo luminescence, 24 h; inhibition, % at 10 µM; hit rate 1.4% among 330,000;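 active means inhibition of 40% or more at the single tested concentration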;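 further: wild-type TIM10 isogenic control strain grown at permissive 25 °C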
# tim10-1 inh: growth inhibitors of tim10-1 mutant yeast; S. cerevisiae tim10-1 ts strain growth, BacTiter-Glo, 24 h; inhibition, % at 20 µM; hit rate 2.2% among 330,000; AID 463190;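 active means inhibition of at least 40%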;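 further: mutant grown at 25 °C; 0% = DMSO wells with yeast and 100% = wells holding no yeast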
# NALP3 yeast inh: NALP3 inhibition in yeast | Yeast reconstituted NLRP3/ASC/caspase-1, beta-gal luminescence, 24 h | hit rate 0.39% among 330,000 | inhibition, % at 10 µM;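 active means inhibition of 50% or more; inactive means inhibition below 50%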;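 further: plate controls were induced DMSO wells for no effect and uninduced yeast grown without galactose for full effect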
# tim23-1 inh: inhibits growth of tim23-1 mutant yeast; S. cerevisiae tim23-1 growth, BacTiter-Glo luminescence, 24 h; inhibition, % at 20 µM; hit rate 1.3% among 330,000; AID 463212;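 active means growth inhibition of the mutant yeast at or above 50%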;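 further: temperature-sensitive mutant grown at 25 °C; plate controls were DMSO-treated mutant yeast for no effect and medium wells lacking yeast for full effect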
# SKKanGAS inh: inhibitors of SKKanGAS S. pyogenes growth in kanamycin (SK-promoter or general growth effect); inhibition, % at 7.5 µM; BacTiter-Glo, 6 h; hit rate 1.3% among 300,000;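 active means mean replicate score, as percent of positive control median, at least 50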;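 further: strain carries kanamycin resistance gene driven by streptokinase promoter and grows in 40 µg/ml kanamycin; loss of luminescence reflects streptokinase promoter inhibition or plain growth inhibition; 0% = median of DMSO wells and 100% = positive control at its reference dose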
# PfHsp90 set2: inhibits growth of yeast expressing Plasmodium falciparum Hsp90; hit rate 0.32% among 310,000; inhibition, % at 9.4 µM; S. cerevisiae expressing PfHsp90, BacTiter-Glo ATP, 48 h; yeast lacking PDR1 and PDR3 efflux regulators; AID 504621;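 active means every replicate shows inhibition above about 80%, whatever the replicate mean, limit read from the data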;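 further: 0% = DMSO neutral controls and 100% = 20 µM radicicol positive controls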
# tim10-1 confirm: tim10-1 yeast growth inhibition, confirmed. shares compounds with tim10-1 inh. S. cerevisiae tim10-1 ts strain growth, BacTiter-Glo, 24 h. inhibition, % at 20 µM. hit rate 56% among 7,400. AID 463213;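 active means inhibition of yeast growth at or above a set limit in either of two repeat tests at 20 µM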;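 further: tim10-1 mutant grown at permissive 25 °C to find synthetic lethal compounds; 0% = DMSO yeast wells and 100% = medium wells without yeast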
# tim10 confirm: TIM10 yeast growth inhibition, confirmed. shares compounds with TIM10 inh. inhibition, % at 10 µM. hit rate 63% among 4,600. S. cerevisiae tim10 strain growth, BacTiter-Glo luminescence, 24 h;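 active means inhibition of yeast growth at or above a set limit in either of two replicates at 10 µM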;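 further: this counterscreen used the strain with wild-type TIM10; 0% = yeast with DMSO and 100% = medium wells lacking yeast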
# Numbers without * were called inactive; · = no result given.
SMILES,TIM10 inh,tim10-1 inh,NALP3 yeast inh,tim23-1 inh,SKKanGAS inh,PfHsp90 set2,tim10-1 confirm,tim10 confirm
O=C(Nc1ccc(F)cc1)C1COc2ccccc2O1 (configuration not stated),16,-2,4,10,-1,-17,·,·
CCN(c1ccccc1)S(=O)(=O)c1ccc2c(c1)N(C(C)=O)CCO2,10,7,-11,7,3,11,·,·
Cc1ccc(F)cc1CNC(=O)C1CCC(=O)N(CC2CCCCC2)C1 (configuration not stated),4,-1,-14,-10,-1,-6,·,·
COc1cccc(N2C(C(C)=O)=NN(c3ccccc3)C2c2ccc(N3CCOCC3)cc2)c1 (configuration not stated),42*,48*,7,30,10,0,32*,-10
Cc1nn2c(N3CCN(C)CC3)cc(C(C)(C)C)nc2c1-c1ccccc1,20,-52,19,-15,33,4,·,·
CCn1c2c(c3cc(Cl)ccc31)CCCC2=O,-26,13,44,-2,4,2,·,·
CCCCNC(=O)[C@H]1C[C@H]1[C@@H](O)[C@H](CO)NC(=O)[C@H](Cc1ccccc1)NC(=O)OC(C)(C)C,11,8,2,12,7,-8,·,·
CC(=O)OC1CCC2(C)C(=CCC3C2CCC2(C)C3CC3OC4(CCC(C)CN4)C(C)C32)C1 (configuration not stated),44*,41*,2,42,-3,11,34*,22
Cc1ccc(/C=C(\C#N)C(=O)Nc2ccccn2)o1,5,17,-13,7,-4,-11,·,·
CC(C)S(=O)(=O)c1csc(NC(=O)Nc2cc(Cl)ccc2Cl)c1Cl,47*,42*,0,21,58*,14,28,41*
COc1ccc(C(=O)COC(=O)CCCC(=O)NC2CCCCC2)cc1,14,4,5,2,-1,7,·,·
CCN(CC)C(=S)SC1CCCCN(C(=O)c2ccccc2)C1=O (configuration not stated),40,28,-16,36,-7,-15,·,22
CCOc1ccccc1N1CCN(S(=O)(=O)c2ccc3c4c(cccc24)C(=O)N3)CC1,15,20,19,6,24,-32,·,·
COc1ccc(C(=O)NNS(=O)(=O)c2ccccc2)cc1OC,2,-19,6,-6,0,8,·,·
Cc1ccc(NC(=O)C2CCN(c3ncnc4sc(C)c(C)c34)CC2)cc1S(=O)(=O)N(C)C,8,-11,-6,-7,4,·,·,·
Cc1c(/C=N/NC(=O)c2sc3ccccc3c2Cl)cnn1C,43*,53*,5,11,-6,-13,34*,50*
Cc1cc(C(=O)NCC23CC4CC(CC(C4)C2)C3)c(C)o1,40*,45*,26,45,-4,·,27,34*
Nc1c(C(=O)NCCc2ccc(Cl)cc2)sc2ccc(S(=O)(=O)N3CCCCC3)cc12,44*,43*,17,41,42,·,35*,28
Cc1ccc(C(=O)c2c[nH]c3c(F)cc(F)cc3c2=O)cc1,5,-2,-1,14,-12,-12,·,·
COCCCn1c(SCC(=O)n2c(C)c(C)c3ccccc32)nnc1-c1ccoc1C,40*,44*,17,34,-2,13,33*,-6
O=S(=O)(c1ccccc1)N1CCN(Cc2ccccc2C(F)(F)F)CC1,12,40*,23,20,·,15,6,·
CCn1nc(C)cc1-c1nnc(SCC(=O)Nc2ccccc2)n1CCCOC,-2,3,-7,-13,-2,0,·,·
O=C(COc1c(F)c(F)c(C(F)(F)F)c(F)c1F)Nc1ccc(N2CCOCC2)c(Cl)c1,43*,58*,20,41,6,6,45*,34*
Oc1ccc(/C=N/Nc2ccc(C(F)(F)F)cn2)cc1,48*,44*,-33,34,10,-27,28,30
CN1CCN(C2=C(Cl)C(=O)C(c3cnc(N4CCCCC4)s3)=C(Cl)C2=O)CC1,45*,72*,15,25,13,·,60*,44*
SMILES,TIM10 inh,tim10-1 inh,NALP3 yeast inh,tim23-1 inh,SKKanGAS inh,PfHsp90 set2,tim10-1 confirm,tim10 confirm
O=C(Nc1ccccc1N1CCOCC1)c1ccc([N+](=O)[O-])s1,61*,66*,8,14,·,103*,72*,84*
Cc1[nH]c2ccccc2c1C(O)CN1CCN(c2cccc(C(F)(F)F)c2)CC1 (configuration not stated),26,55*,-6,-3,-3,22,48*,·
N#Cc1nc(COc2ccc(Cl)cc2Cl)oc1N1CCOCC1,32,41*,19,30,-4,10,25,·
COc1ccc(C(=O)C(CN2CCOCC2)c2ccccc2)cc1 (configuration not stated),48*,55*,36,23,10,11,54*,66*
Cc1nc(-c2nnc(SCC(=O)Nc3ccc(Cl)cc3)n2C)cs1,-8,8,21,13,3,-8,·,·
Cc1cc2nc(/C(C#N)=C\c3ccc(-c4ccccc4C(=O)O)o3)[nH]c2cc1C,10,46*,-1,30,7,-12,39*,·
NNc1nc2c(Cl)ccc(Cl)c2s1,53*,58*,1,47,4,-5,58*,3
CCc1ccccc1NC(=O)CNC(=O)c1ccc(-n2cncn2)c([N+](=O)[O-])c1,17,3,25,16,-1,-11,·,·
Cc1cccc(N=Nc2c(N)n[nH]c2-c2ccc(Cl)cc2)c1,56*,52*,21,8,13,-55,26,13
COc1ccc(O)c(C(=O)/C=C/c2cc3ccccc3o2)c1,48*,57*,17,39,1,1,37*,-11
O=C1CC(c2ccco2)CC(O)=C1C=Nc1cc(Cl)ccc1O (configuration not stated),16,24,18,-6,4,10,·,·
COc1ccc(/C(N)=N/OC(=O)c2cccs2)cc1OC,25,66*,3,23,-6,24,53*,·
Oc1ccc(-c2csc(Nc3ccccn3)n2)cc1O,10,22,12,13,0,15,·,·
NC(=O)N/N=C/c1ccc([N+](=O)[O-])o1,0,4,24,11,·,11,·,·
N/N=C1\CCCc2c1[nH]c1ccc([N+](=O)[O-])cc21,10,18,-1,-11,41,·,·,·
Cc1cc2oc(C(=O)NCc3ccccc3)cc(=O)c2cc1C,7,26,4,-12,7,13,·,·

# Bioassay records from PubChem.
